Screens from PubChem BioAssay.
Sampled rows, rich in hits. Any-hit rate of the full collection: about 3.6%.
FBPA Giardia inh – Giardia lamblia aldolase inhibition. AID 2451. A8B2U2. actives 0.71% (n = 290,000). Potency, µM (series often up to 59.6 µM), for the others: at the top dose activity, negative = inhibition, actives largely listed as inhibitors. purified Giardia FBPA; note: nearly all actives have a fitted effect of over 55% in size
Target sequence (A8B2U2 whole entry, looked up): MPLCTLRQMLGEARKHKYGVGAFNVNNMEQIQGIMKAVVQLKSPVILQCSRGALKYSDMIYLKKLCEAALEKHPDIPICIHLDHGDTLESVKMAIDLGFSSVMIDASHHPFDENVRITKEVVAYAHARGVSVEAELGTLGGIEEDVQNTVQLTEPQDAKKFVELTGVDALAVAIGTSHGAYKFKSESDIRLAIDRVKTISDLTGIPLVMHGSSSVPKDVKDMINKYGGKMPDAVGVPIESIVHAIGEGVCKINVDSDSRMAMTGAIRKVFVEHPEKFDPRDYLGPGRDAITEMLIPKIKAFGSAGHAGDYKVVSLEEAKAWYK
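40 nM FBPA preincubated 10 min at RT with compound (up to 57.5 uM final), then substrate plus GAPDH/TPI/NAD/arsenate coupling and diaphorase/resazurin added. Fluorescence read after 20 min at RT, 525/598 nm.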
AmpC inh detg – AmpC beta-lactamase inhibition with detergent present; Potency, µM (titrated, usually from 114 µM), for the others: top-dose activity change, negative = inhibition, most hits filed as inhibitors; AID 485294; P00811; actives 0.041% (n = 370,000); AmpC hydrolysis of nitrocefin, absorbance 480 nm, 0.01% Triton;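 note: 0% = no-compound wells and -100% = no-enzyme wells; nearly all actives have a fitted effect of over 25% in size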
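AmpC (5.3 nM in the dispensed reagent) in 20 mM phosphate pH 7.0 with 0.01% (detergent screen) or 0.0001% Triton X-100 was preincubated with compounds for 15 min at room temperature. Nitrocefin was then added from an 800 uM solution, and hydrolysis was followed at 480 nm.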
AmpC no deterg – inhibitors of E. coli AmpC beta-lactamase without detergent. P00811. AmpC nitrocefin hydrolysis, absorbance 480 nm, 0.0001% Triton. Potency, µM (highest dose often 57.1 µM), for inactives: at the highest dose activity change, negative = inhibition, usual class: inhibitors. actives 0.52% (n = 330,000). AID 485341;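 note: plate controls were no compound for no effect and no enzyme for full effect; nearly all actives have a fitted effect of over 20% in size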
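20 mM phosphate pH 7.0 + 0.01% (detergent screen) or 0.0001% Triton X-100; 5.3 nM AmpC reagent; cpd preinc 15 min RT; nitrocefin (800 uM stock) to start; A480 q20 s × 4 min; Activity was normalised to no-enzyme and no-compound control wells.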
Sm TGR inh – blocks Schistosoma mansoni thioredoxin glutathione reductase; Q962Y6; purified TGR, DTNB reduction, TNB absorbance 405 nm; Potency, µM (top dose mostly 114 µM), inactives show at the top dose activity change, negative = inhibition, usual class: inhibitors; actives 3% (n = 360,000); note: nearly all actives have a fitted effect of over 60% in size
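Kinetic colorimetric format: TGR-catalysed, NADPH-driven DTNB reduction monitored via TNB absorbance. Enzyme dispensed at 20 nM; compound exposure 15 min at room temperature before reaction start.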
Active calls of the source: *; ? = inconclusive; . = no result shown; [ ] = remark or other dose. Calls come from the whole dose curve; as a rule, active = well fitted curve in the direction sought with a large enough effect; inconclusive = small, poorly fitted or top-dose-only effect, or another doubt; inactive = no such curve, though single readings can be large; an effect the other way counts as inactive or inconclusive. Unless noted, % is set by controls: 0 for no effect and ±100 for the full control effect; potency is the fitted concentration of half-maximal effect.

SMILES	FBPA Giardia inh	AmpC inh detg	AmpC no deterg	Sm TGR inh
COCCCNC(=O)c1ccc(CS(=O)(=O)Cc2cccc(C)c2)o1	10%	-10%	1%	-20%
COC(=O)CCCC1=CC2=C(c3ccccc3)C(=O)C(C)(OC(=O)C3CCCC3)C(=O)C2=CN1C1CCCCC1 (stereo not given)	?	1%	155%	20µM*
Cc1ccc(OCC(=O)NCCNC(=O)c2ccco2)cc1C	0%	-13%	-1%	-6%
Cc1cccc(NC(=O)c2ccc(-n3cccn3)c([N+](=O)[O-])c2)c1	-30%	9%	-25%	40µM*
COc1ccc(-c2nc(CS(=O)CC(=O)NC3CCCC(C)C3C)c(C)o2)cc1OC (stereo not given)	-10%	-4%	130%	13µM*
CCCCS(=O)(=O)N1CCc2nc(-c3ccccc3)c3c(c2C1)CO[C@@H](C)C3	9%[12.9 µM]	.	.	.
Cc1oc(-c2ccccc2)nc1CS(=O)CC(=O)N1CCc2ccccc2C1 (stereo not given)	-21%	-19%	29%	3.2µM*
Nc1nonc1-c1nc2ccccc2n1CC(=O)Nc1ccccc1	2%	-6%	-20%	-1%
Cc1ccc(-n2ncc3c(NCc4ccccn4)ncnc32)c(C)c1	-24%	?	0%	0%
COCCN1C=C2C(=O)C(C)(OC(=O)C3CCCC3)C(=O)C(c3ccccc3)=C2C=C1CCCC(=O)OC (stereo not given)	?	-7%	32%	14µM*
CCC(C)n1c(SCC(=O)NC2CCCC2)nc2ccccc2c1=O (stereo not given)	.	?	-1%	-6%
Cc1ccc(O)c(NC2=C(Cl)C(=O)N(Cc3ccccc3)C2=O)c1	-25%	6%	-45%	.
COc1ccccc1Cc1nnc(NC(=O)C2CCN(C(=O)c3ccco3)CC2)s1	5%	-2%	96%	3%
COC(=O)N1C2CC(=O)O[C@@H]3c4cc5c(cc4[C@]1(C)[C@@]3(Br)c1ccccc12)OCO5	4%[12.9 µM]	.	.	.
O=c1[nH]c2ccc(NC(=S)Nc3ccccc3Cl)cc2[nH]1	?	-4%	-26%	50µM*
O=C(COc1ccc(Nc2ccccc2)cc1)Nc1ccncc1	.	?	-31%	45µM*
O=C(c1cc(C2CC2)nn1-c1ccccc1)N1CCN(Cc2c(F)cccc2Cl)CC1	.	1%	-3%	-12%
Cc1cccc(-c2nc(CS(=O)CC(=O)NCc3cccs3)c(C)o2)c1 (stereo not given)	3%	-13%	26%	-23%
CC[C@]12c3[nH]c4cc(-c5ccco5)ccc4c3CCN1C(=O)[C@@H](CC(=O)NC(C)(C)C)C[C@@H]2C(=O)N1CCN(C(=O)c2ccco2)CC1	.	.	239%	.
Cc1c(Cl)cccc1NC(=O)C1C2C=CC(C2)C1C(=O)O (stereo not given)	-6%	?	-7%	5%
C/C(=N\OCc1nc2ccccc2c(=O)n1/N=C/c1cc([N+](=O)[O-])ccc1O)c1ccccc1	0%	-2%	-60%	35µM*
Cn1c(=O)c(Cc2ccccc2)c(O)c2ccccc21	-10%	1%	-4%	-22%
COc1ccc(S(=O)(=O)N2CCCC(C(=O)NCc3ccc(F)cc3)C2)cc1 (stereo not given)	4%	-1%	-10%	4%
CC(=O)c1ccc(S(=O)(=O)N2CCn3cccc3C2C)cc1 (stereo not given)	.	-2%	0%	35µM*
CCOC(=O)c1c(C)n(C)c2ccc(O)c(CN3CCCCC3)c12	-22%	?	-22%	28%
SMILES	FBPA Giardia inh	AmpC inh detg	AmpC no deterg	Sm TGR inh
COc1ccc(Br)cc1C1CC(=O)N2CN(C)CSC2=C1C#N (stereo not given)	?	?	-28%	?
Cc1ccccc1NC(=O)c1c(NC(=O)c2ccncc2)sc2c1CCC(C(C)(C)C)C2 (stereo not given)	.	4%	.	9%
CC/C=C\C/C=C\C/C=C\CCCCCCCCCCCC(=O)O	6%	.	.	.
O=C(c1ccco1)N1CCN(S(=O)(=O)Cc2ccccc2Cl)CC1	6%	-11%	-9%[2.29 µM]	32µM*
COc1ccc(CNC(=O)c2ccc(-c3nc(CSc4ccccc4)c(C)o3)cc2)cc1OC	.	5%	.	-32%
CS(=O)(=O)N(CC(=O)NC1CCCCC1)Cc1ccc(F)cc1	1%	-7%	-4%[2.29 µM]	-1%
O=C(Cn1c(=O)oc2cc(S(=O)(=O)N3CCCCCC3)ccc21)NC1CCCCCCC1	4%	?	-24%	0%
O=C1NC(=O)N(c2ccccc2)C(=O)/C1=C\c1ccc2c3c(cccc13)CC2	-22%	-3%	-28%	25µM*
CCn1c(COC(=O)CNC(=O)c2ccccc2F)nc2cc(S(=O)(=O)N(C)C)ccc21	.	-16%	-1%	-3%
Cc1ccc(Sc2c([N+](=O)[O-])c(=O)n(C)c3ccccc23)cc1	-5%	5%	-24%	2µM*
Cc1cc(C)c(S(=O)(=O)/N=C2/C=C(SCC(=O)O)C(=O)c3ccccc32)cc1C	16µM*	1%	16µM*	3.5µM*
COc1cc2c(cc1OC)C(c1cc(OC)c(OC)cc1[N+](=O)[O-])N(C(C)=O)CC2 (stereo not given)	-5%	-7%	-17%	89µM*
COc1ccc(CNc2cccc3[nH]c(C(F)(F)F)nc23)cc1OC	?	3%	-11%	20µM*
CCOC(=O)C1=C(O)/C(=C\c2ccc(CNC(=O)C(=O)Nc3ccc(C)c(C)c3)o2)N=C1C	-15%	?	-36%	40µM*
COc1ccc(OC)c(S(=O)(=O)ON2C(=O)c3ccccc3C2=O)c1	-4%	40µM*	?	0.63µM*
Cc1oc(-c2ccc(F)cc2)nc1CN(Cc1ccccn1)CC1CCCO1 (stereo not given)	?	6%	70%	40µM*
CCOC(=O)CSc1nnc(NCC(=O)OC(C)C)c(=O)[nH]1	0%	-8%	-21%	13µM*
O=C(O)CC1Oc2ccc(Cl)cc2NC1=O (stereo not given)	5%	?	11µM*	-1%
COc1ccc(N2CCN(c3ccc(NC(=O)/C=C\C(=O)O)cc3)CC2)cc1	-12%	?	-14%	-2%
Cc1cc2c(cc1S(=O)(=O)N(CCO)Cc1ccccc1)OCC(=O)N2	.	20%	.	5%
Cc1nc2ccccn2c1/C(O)=C1\C(=O)C(=O)N(CCN(C)C)C1c1cccnc1 (stereo not given)	-14%	?	-8%	?
Cc1ccc(C)n1C(CC(=O)O)c1ccc(C#N)cc1 (stereo not given)	-2%	2%	-13%	40µM*
Cc1cccc(NCCC(=O)c2ccc([N+](=O)[O-])cc2)c1C	-6%	9%	-21%	.
CCCC(=O)NC(c1ccccc1Cl)c1ccc2cccnc2c1O (stereo not given)	14%	-4%	-26%	-1%
Oc1ccc(Cl)cc1C1=NNC(c2cccs2)C1 (stereo not given)	3%	5%	-47%	18µM*
